# Assay results from PubChem BioAssay (Tox21).
# Values joined by “and” are separate entries in the source; they are usually repeats but may differ in a detail not shown here. Identical values can stand only once. Inconclusive results are not listed. Entries that show only a call come without a potency. The source holds several records for some structures; these can differ, active in one and inactive in another. Active and inactive are the calls of the source. The call rests on the fitted dose curve; in most records, active means well fitted curve in the direction sought with a large enough effect in the repeat runs; inconclusive means weak or mixed curves; inactive means no such curve, though single readings can be large; an effect the other way counts as inactive or inconclusive.
# Assays:
# [1] = Human pregnane X receptor (PXR) small molecule agonists, qHTS cell viability counter screen (AID 1346977); further: nearly all actives have a fitted effect of over 50% in size; further: potency means the concentration at half of the fitted maximal effect
# In short: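 Cytotoxicity counter screen run in the same wells as the PXR luciferase assay, using PXR-Luc HepG2 cells in charcoal-stripped serum medium. Viability: CellTiter-Fluor fluorescence after 24hr compound treatment.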
# [2] = Caspase-3/7 induction in HepG2 cells by small molecules, qHTS assay (AID 1346978); further: nearly all actives have a fitted effect of over 15% in size; further: potency means the concentration at half of the fitted maximal effect
# In short: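 Wild-type HepG2 cells, 2,000/well, settled 5 hr at 37 C and 5% CO2, then compound-treated for 17 hr; caspase-3/7 activity read by luminescent Caspase-Glo 3/7 after 30 min at room temperature.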
# [3] = Caspase-3/7 induction in CHO-K1 cells by small molecules, qHTS cell viability counter screen (AID 1346979); further: nearly all actives have a fitted effect of over 35% in size; further: potency means the concentration at half of the fitted maximal effect
# In short: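 Cytotoxicity counter screen run in parallel with the caspase-3/7 assay: CHO-K1 cells, 16hr compound treatment at 37C, then CellTiter-Fluor for 1hr before fluorescence reading.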
# [4] = Caspase-3/7 induction in CHO-K1 cells by small molecules, qHTS assay (AID 1346980); further: nearly all actives have a fitted effect of over 15% in size
# In short: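 Wild-type CHO-K1 cells exposed to compounds for 17hr at 37 C, 5% CO2. Caspase-3/7 activity then measured by Caspase-Glo 3/7 luminescence after 30min at room temperature.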
# [5] = Caspase-3/7 induction in HepG2 cells by small molecules, qHTS cell viability counter screen (AID 1346981); further: nearly all actives have a fitted effect of over 30% in size; further: potency means the concentration at half of the fitted maximal effect
# In short: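 After a 5-hr attachment period at 37 C and 5% CO2, wild-type HepG2 cells received compounds in DMSO. Sixteen hours later CellTiter-Fluor was dispensed and the fluorescent signal quantified after a further hour.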
# [6] = target: Nuclear receptor subfamily 1 group I member 2 (Homo sapiens) (UniProt O75469); experiment: Human pregnane X receptor (PXR) small molecule agonists, qHTS assay (AID 1346982); further: nearly all actives have a fitted effect of over 35% in size; further: potency means the concentration at half of the fitted maximal effect
# In short: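 Tox21 qHTS; PXR-Luc HepG2; compounds pinned from DMSO; 24 hr, 37 C; ONE-Glo luciferase detection, 30 min room temperature.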
# [7] = target: Nuclear receptor subfamily 1 group I member 2 (Rattus norvegicus) (UniProt Q9R1A7); experiment: Rat pregnane X receptor (rPXR) activation by small molecules, qHTS assay (AID 1346983); settings: rPXR luciferase reporter cells, One-Glo luminescence, 24 h; stronger effect = higher value; further: nearly all actives have a fitted effect of over 20% in size
# In short: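 Cell-based rPXR activation assay: rPXR cells, 2,000 per well, rested 5hr at 37 C, then exposed to compounds in DMSO for 24 hr at 37 C. Luciferase activity read by One-Glo luminescence after 30 min at room temperature.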
# [8] = target: Nuclear receptor subfamily 1 group I member 2 (Homo sapiens) (UniProt O75469); experiment: CYP3A4 induction through human pregnane X receptor (PXR) by small molecules, qHTS assay (AID 1346984); further: nearly all actives have a fitted effect of over 40% in size; further: potency means the concentration at half of the fitted maximal effect
# In short: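 Cells (DPX-2; HepG2 with PXR element plus CYP3A4-promoter luciferase) settled 5hr, then were treated 24hr at 37C. A 3hr, 3uM-final Luciferin-IPA step preceded luminescence measurement with One-Glo.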
# [9] = target: Nuclear receptor subfamily 1 group I member 2 (Homo sapiens) (UniProt O75469); experiment: Human pregnane X receptor (PXR) activation by small molecules, qHTS assay (AID 1346985); further: nearly all actives have a fitted effect of over 40% in size
# In short: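 DPX-2 cells (HepG2 co-transfected with a PXR response element and a CYP3A4-promoter luciferase construct) were seeded at 2,000 per well, rested 5 hr at 37C, then exposed to DMSO-dissolved compounds for 24 hr. Activation was read as luciferase luminescence.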
# [10] = target: Cytochrome P450 2D6 (Homo sapiens) (UniProt P10635); experiment: Cytochrome P450 Family 2 Subfamily D Member 6 (CYP2D6) small molecule antagonists: luciferase reporter qHTS assay (AID 1671196); further: nearly all actives have a fitted effect of over 50% in size; further: potency means the concentration at half of the fitted maximal effect
# In short: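 Room-temperature luminescent CYP2D6 activity assay: compound preincubated 10 min with enzyme–substrate mix, NADPH-initiated reaction 1 h, detection reagent 20 min before reading.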
# [11] = target: Cytochrome P450 2C19 (Homo sapiens) (UniProt P33261); experiment: Cytochrome P450 Family 2 Subfamily C Member 19 (CYP2C19) small molecule antagonists: luciferase reporter qHTS assay (AID 1671197); further: nearly all actives have a fitted effect of over 65% in size; further: potency means the concentration at half of the fitted maximal effect
# In short: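 Enzyme-substrate mix with proluciferin substrate (P450-Glo CYP2C19 system) preincubated with compounds 10 min at room temperature; NADPH regeneration solution added, 37C for 1 h; detection reagent stops reaction, luminescence read after 20 min. Ketoconazole positive control.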
# [12] = target: Cytochrome P450 2C9 (Homo sapiens) (UniProt P11712); experiment: Cytochrome P450 Family 2 Subfamily C Member 9 (CYP2C9) small molecule antagonists: luciferase reporter qHTS assay (AID 1671198); further: nearly all actives have a fitted effect of over 50% in size; further: potency means the concentration at half of the fitted maximal effect
# In short: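 P450-Glo proluciferin substrate with CYP2C9 enzyme; 10 min RT preincubation, then NADPH regeneration 1 h at 37C; luciferin detection reagent 20 min RT, luminescence in relative luminescence units.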
# [13] = target: Cytochrome P450 1A2 (Homo sapiens) (UniProt P05177); experiment: Cytochrome P450 Family 1 Subfamily A Member 2 (CYP1A2) small molecule antagonists: luciferase reporter qHTS assay (AID 1671199); further: nearly all actives have a fitted effect of over 50% in size; further: potency means the concentration at half of the fitted maximal effect
# In short: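 Room-temperature CYP1A2 reaction with proluciferin substrate: compounds added from DMSO, 10 min preincubation, NADPH regeneration for 1 h. Luciferin detection reagent then added; luminescence recorded as RLU.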
# [14] = target: Voltage-gated inwardly rectifying potassium channel KCNH2 (Homo sapiens) (UniProt Q12809); experiment: Human Ether-a-go-go-Related Gene (hERG) channel small molecule antagonists: fluorescence cell-based qHTS assay (AID 1671200)
# In short: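 Fluorescence at 540 nm emission (480 nm excitation) was recorded kinetically for 2 min at 1-second intervals once the thallium-containing stimulus reached cells previously loaded with FluxOR II dye.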
# [15] = target: Cytochrome P450 3A4 (Homo sapiens) (UniProt P08684); experiment: Cytochrome P450 Family 3 Subfamily A Member 4 (CYP3A4) small molecule antagonists: luciferase reporter qHTS assay (AID 1671201); further: nearly all actives have a fitted effect of over 50% in size; further: potency means the concentration at half of the fitted maximal effect
# In short: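 qHTS, 1536-well. CYP3A4 + proluciferin substrate, cpd 10 min RT → NADPH regen 1 h RT → detection reagent 20 min → luminescence (RLU). Ketoconazole positive control.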
# Chain of Cytochrome P450 3A4 (Homo sapiens) (P08684 whole entry, looked up): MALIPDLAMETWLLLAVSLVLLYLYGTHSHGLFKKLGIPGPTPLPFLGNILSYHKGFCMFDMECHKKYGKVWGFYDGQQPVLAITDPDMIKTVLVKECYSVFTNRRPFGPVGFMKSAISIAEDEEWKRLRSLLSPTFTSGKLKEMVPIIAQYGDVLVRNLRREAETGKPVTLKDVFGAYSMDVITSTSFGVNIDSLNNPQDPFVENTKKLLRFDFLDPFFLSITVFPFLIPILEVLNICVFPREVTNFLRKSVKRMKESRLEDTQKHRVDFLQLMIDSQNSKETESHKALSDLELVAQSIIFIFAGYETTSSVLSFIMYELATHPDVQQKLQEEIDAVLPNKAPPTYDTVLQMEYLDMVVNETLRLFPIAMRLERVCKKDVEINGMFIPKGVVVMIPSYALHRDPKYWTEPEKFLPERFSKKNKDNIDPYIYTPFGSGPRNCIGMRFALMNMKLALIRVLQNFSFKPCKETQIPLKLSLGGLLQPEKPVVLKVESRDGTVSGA
# Chain of Voltage-gated inwardly rectifying potassium channel KCNH2 (Homo sapiens) (Q12809 whole entry, looked up): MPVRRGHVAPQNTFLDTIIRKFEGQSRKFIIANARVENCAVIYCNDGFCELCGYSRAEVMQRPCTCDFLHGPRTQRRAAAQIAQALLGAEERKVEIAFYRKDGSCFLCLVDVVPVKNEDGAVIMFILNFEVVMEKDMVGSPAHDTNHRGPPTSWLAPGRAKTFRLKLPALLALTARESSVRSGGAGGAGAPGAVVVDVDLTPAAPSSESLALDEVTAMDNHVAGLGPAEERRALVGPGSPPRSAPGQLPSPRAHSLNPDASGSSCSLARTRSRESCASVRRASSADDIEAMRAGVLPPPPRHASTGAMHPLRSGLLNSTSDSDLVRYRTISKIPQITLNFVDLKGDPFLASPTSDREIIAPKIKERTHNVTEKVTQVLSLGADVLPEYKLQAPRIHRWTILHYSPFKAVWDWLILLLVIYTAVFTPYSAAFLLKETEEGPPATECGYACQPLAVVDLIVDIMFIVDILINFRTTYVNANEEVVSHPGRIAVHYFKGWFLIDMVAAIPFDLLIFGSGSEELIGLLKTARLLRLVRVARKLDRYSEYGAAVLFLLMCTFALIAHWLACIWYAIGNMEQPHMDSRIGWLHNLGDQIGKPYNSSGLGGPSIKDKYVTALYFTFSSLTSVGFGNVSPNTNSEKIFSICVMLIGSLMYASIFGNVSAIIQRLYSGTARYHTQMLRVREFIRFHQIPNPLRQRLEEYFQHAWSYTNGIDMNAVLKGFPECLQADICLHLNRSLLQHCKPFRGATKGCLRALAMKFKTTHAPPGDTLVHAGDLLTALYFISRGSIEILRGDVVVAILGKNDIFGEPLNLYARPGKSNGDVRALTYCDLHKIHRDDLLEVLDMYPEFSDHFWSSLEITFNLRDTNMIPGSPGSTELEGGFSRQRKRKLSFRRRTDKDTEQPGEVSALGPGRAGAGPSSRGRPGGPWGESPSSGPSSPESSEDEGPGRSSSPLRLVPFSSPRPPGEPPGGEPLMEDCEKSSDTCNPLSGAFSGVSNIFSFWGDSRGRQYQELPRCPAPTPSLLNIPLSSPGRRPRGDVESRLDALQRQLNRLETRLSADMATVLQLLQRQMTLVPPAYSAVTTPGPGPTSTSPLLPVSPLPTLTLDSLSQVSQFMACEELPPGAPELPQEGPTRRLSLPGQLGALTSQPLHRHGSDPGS
# Chain of Nuclear receptor subfamily 1 group I member 2 (Rattus norvegicus) (Q9R1A7 whole entry, looked up): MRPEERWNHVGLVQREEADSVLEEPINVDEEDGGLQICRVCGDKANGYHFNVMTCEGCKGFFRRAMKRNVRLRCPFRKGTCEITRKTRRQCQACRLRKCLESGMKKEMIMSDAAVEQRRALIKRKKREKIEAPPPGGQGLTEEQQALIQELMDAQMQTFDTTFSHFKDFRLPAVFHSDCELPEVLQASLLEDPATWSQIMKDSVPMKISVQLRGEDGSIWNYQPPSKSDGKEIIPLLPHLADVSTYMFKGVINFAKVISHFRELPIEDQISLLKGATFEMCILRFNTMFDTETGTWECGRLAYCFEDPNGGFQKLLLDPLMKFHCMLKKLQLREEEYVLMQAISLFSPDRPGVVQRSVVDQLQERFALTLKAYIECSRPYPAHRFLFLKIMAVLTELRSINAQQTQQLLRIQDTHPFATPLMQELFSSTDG
# Chain of Cytochrome P450 2D6 (Homo sapiens) (P10635 whole entry, looked up): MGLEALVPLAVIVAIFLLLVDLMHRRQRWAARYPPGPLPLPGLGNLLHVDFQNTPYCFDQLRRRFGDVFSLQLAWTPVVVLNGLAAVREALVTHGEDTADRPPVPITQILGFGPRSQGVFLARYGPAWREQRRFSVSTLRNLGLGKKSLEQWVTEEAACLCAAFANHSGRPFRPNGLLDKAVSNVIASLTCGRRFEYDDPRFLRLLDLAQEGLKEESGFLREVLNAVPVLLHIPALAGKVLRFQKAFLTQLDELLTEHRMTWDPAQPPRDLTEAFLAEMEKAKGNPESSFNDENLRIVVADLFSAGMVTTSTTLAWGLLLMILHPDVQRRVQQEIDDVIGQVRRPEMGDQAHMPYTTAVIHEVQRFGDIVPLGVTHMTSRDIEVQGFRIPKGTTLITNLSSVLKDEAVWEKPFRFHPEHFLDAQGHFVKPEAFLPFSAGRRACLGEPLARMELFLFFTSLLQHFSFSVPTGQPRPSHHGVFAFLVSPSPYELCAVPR
# Chain of Nuclear receptor subfamily 1 group I member 2 (Homo sapiens) (O75469 whole entry, looked up): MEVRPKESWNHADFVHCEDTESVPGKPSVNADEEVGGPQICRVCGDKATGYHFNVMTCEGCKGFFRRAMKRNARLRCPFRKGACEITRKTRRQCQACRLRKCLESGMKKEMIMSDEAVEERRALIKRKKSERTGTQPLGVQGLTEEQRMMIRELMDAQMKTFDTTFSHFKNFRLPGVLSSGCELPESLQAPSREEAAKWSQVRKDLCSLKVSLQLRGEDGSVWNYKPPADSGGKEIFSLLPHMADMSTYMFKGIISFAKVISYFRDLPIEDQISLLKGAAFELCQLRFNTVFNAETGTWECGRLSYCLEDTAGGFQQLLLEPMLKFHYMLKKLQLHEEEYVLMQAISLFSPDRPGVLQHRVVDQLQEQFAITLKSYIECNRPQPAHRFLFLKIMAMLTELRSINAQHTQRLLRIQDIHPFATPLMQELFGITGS
# Chain of Cytochrome P450 1A2 (Homo sapiens) (P05177 whole entry, looked up): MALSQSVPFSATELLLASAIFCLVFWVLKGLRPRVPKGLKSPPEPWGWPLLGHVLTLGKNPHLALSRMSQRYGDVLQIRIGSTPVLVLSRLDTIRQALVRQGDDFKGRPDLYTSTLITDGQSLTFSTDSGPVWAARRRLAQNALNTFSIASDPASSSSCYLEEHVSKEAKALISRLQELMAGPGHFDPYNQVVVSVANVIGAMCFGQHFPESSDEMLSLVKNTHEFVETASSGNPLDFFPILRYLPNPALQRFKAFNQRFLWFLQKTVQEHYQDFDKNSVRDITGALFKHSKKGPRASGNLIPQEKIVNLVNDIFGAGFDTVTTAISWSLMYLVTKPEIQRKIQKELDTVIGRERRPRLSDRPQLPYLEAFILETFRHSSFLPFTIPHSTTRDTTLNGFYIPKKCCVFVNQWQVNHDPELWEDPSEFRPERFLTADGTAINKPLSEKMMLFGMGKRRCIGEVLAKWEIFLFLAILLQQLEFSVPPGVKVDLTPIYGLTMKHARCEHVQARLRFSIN
# Chain of Cytochrome P450 2C9 (Homo sapiens) (P11712 whole entry, looked up): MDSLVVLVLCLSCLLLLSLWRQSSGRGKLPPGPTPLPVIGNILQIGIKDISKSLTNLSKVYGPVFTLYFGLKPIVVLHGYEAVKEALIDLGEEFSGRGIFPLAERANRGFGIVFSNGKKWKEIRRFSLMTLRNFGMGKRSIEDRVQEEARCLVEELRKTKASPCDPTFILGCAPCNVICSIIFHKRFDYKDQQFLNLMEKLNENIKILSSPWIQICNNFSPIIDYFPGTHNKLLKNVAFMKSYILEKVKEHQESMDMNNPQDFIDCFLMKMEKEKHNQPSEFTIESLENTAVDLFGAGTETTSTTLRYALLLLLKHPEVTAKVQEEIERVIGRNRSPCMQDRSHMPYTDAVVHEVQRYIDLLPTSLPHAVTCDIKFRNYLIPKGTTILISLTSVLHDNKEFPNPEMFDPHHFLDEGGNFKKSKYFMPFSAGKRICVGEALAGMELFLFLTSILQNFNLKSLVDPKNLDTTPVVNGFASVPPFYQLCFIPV
# Chain of Cytochrome P450 2C19 (Homo sapiens) (P33261 whole entry, looked up): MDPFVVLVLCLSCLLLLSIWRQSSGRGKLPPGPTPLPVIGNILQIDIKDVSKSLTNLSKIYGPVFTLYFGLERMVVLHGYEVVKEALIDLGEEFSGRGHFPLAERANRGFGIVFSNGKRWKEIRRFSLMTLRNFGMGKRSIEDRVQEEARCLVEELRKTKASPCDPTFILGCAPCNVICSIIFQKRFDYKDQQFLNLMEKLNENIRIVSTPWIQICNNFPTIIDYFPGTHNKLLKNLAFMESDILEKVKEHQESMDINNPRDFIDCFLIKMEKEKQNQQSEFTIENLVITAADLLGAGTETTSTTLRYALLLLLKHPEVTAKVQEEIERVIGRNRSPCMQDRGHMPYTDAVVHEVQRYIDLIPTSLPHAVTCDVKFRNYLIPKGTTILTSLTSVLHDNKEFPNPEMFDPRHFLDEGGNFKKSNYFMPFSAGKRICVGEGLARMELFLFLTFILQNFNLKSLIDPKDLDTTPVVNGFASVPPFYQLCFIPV
SMILES,Potency [1],Potency [2],Potency [3],Potency [4],Potency [5],Potency [6],max activation [7],Potency [8],Potency [9],Potency [10],Potency [11],Potency [12],Potency [13],Potency [14],Potency [15]
O,inactive,inactive,inactive,inactive,inactive,–,–,–,–,–,–,–,–,–,–
CCC(C)(Oc1ccc(C2(c3ccc(OC(C)(CC)C(=O)O)cc3)CCCCC2)cc1)C(=O)O (stereo not drawn),inactive,inactive,inactive,inactive,inactive,inactive,-0.804% (inactive),inactive,inactive,inactive,inactive,inactive,inactive,inactive,inactive
CCCCOCCOC(=O)c1ccccc1C(=O)OCCOCCCC,inactive,inactive,inactive,inactive,inactive,59.8 µM (active) and inactive,–,–,–,31 µM (active) and 25.2 µM (active),3.48 µM (active) and 1.78 µM (active),6.95 µM (active) and 7.1 µM (active),19.6 µM (active) and 15.9 µM (active),inactive,12.4 µM (active) and 17.8 µM (active)
C/C=C/c1ccc(OCC)c(O)c1,inactive,inactive,inactive,inactive,inactive,inactive,–,–,–,inactive,20 µM (active) and 25.2 µM (active),35.6 µM (active) and 28.3 µM (active),7.1 µM (active) and 7.96 µM (active),inactive,–
CCCNC(C)C(=O)Nc1ccccc1C (stereo not drawn),inactive,inactive,inactive,inactive,inactive,inactive,-2.15% (inactive),inactive,inactive,27.5 µM (active),inactive,inactive,inactive,inactive,inactive
Cc1ccc(S(=O)(=O)Oc2ccc(N=Nc3ccc(-c4ccc(N=Nc5c(O)ccc6cc(S(=O)(=O)O)cc(S(=O)(=O)O)c56)c(C)c4)cc3C)cc2)cc1,11.2 µM (active) and 8.92 µM (active),inactive,15.4 µM (active) and 10 µM (active),inactive,19.4 µM (active) and 15.9 µM (active),6.89 µM (active) and inactive,–,–,–,40.1 µM (active) and 26 µM (active),28.4 µM (active) and 51.9 µM (active),35.7 µM (active) and 26 µM (active),56.6 µM (active) and 23.2 µM (active),inactive,–
C#CC(C)(CC)OC(=O)c1ccccc1C(=O)O (stereo not drawn),inactive,inactive,inactive,inactive,inactive,inactive,–,–,–,inactive,inactive,inactive,inactive,inactive,inactive
CCN(CC)C(=O)Nc1ccc(OCC(O)CNC(C)(C)C)c(C(C)=O)c1 (stereo not drawn),inactive,inactive,inactive,inactive,inactive,inactive,1.62% (inactive),inactive,inactive,–,inactive,inactive,inactive,inactive,inactive
Cc1ccc(-c2cc(C(F)(F)F)nn2-c2ccc(S(N)(=O)=O)cc2)cc1,60.9 µM (active) and inactive,54.3 µM (active),48.4 µM (active) and 61.1 µM (active),inactive,60.9 µM (active) and 61.1 µM (active) and inactive,10.8 µM (active) and 5.45 µM (active) and 13.3 µM (active),0.916% (inactive),14.1 µM (active),–,998 nM (active) and 35.6 µM (active) and 15.5 µM (active),28.1 µM (active) and 50.2 µM (active),12.6 µM (active) and 11.2 µM (active) and 8.71 µM (active),inactive,–,–
c1cnc2cc3c(cc2n1)C1CNCC3C1,inactive,inactive,inactive,inactive,inactive,inactive,–,–,–,inactive,inactive,inactive,inactive,inactive,–
